Compound activity (PubChem)
This is one part of a sample in which hits are shown more often than they occur.
ER stress death: ER stress cell death inhibition | CSM14.1 thapsigargin ER stress survival, ATP luminescence | relative survival (cellular ATP), % at 15 µg/mL (by protocol) | actives 0.33% (n = 48,000) | AID 1010;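 active means survival measured by cellular ATP above 50% at 15 µg/ml in the first screen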;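 further: cell death triggered by about 15 µM thapsigargin; ATP read 24 h after thapsigargin was added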
A number is an active result; n = inactive.

SMILES | ER stress death
O=C(COc1ccc2ccccc2c1)Nc1cccc(NC(=O)c2ccc(Cl)cc2Cl)c1 | 50.5
O=C1C=C(c2ccccc2)CC(c2ccccc2)C1n1nnc2ccccc21 (stereo not given) | 94.6
COc1ccc(C(=O)N2CCN(Cc3cccc(Cl)c3)CC2)cc1 | n
Cc1ccc(C(=O)N/C(=C/c2ccco2)c2nc3ccccc3[nH]2)cc1 | n
COc1ccc(-c2nc3ccccc3c(C(=O)Nc3ccc(C)cc3)c2C)cc1 | n
COc1ccc(NC(=O)c2cc(-c3ccc(OC)cc3OC)nc3ccccc23)c(OC)c1 | n
O=C(CCNc1cccc(Br)c1)c1cccs1 | n
O=C1N=c2ccc(Cl)cc2=C1c1sc(=S)n(Cc2ccco2)c1O | n
COc1cccc(CN2CCN(C(=O)c3ccc(-c4ccccc4)cc3)CC2)c1 | 92.8
O=C1/C(=C/c2ccc(-c3ccc([N+](=O)[O-])cc3)o2)SC(=S)N1Cc1ccco1 | 56.5
O=C(c1ccc(-c2ccccc2)cc1)N1CCN(Cc2ccc(Cl)cc2)CC1 | 98.3
CCN1C(=O)/C(=C\c2ccc(-c3ccc([N+](=O)[O-])cc3)o2)SC1=S | n
Cc1cc(C)cc(N2C(=O)CC(Sc3ncn[nH]3)C2=O)c1 (stereo not given) | n
COc1ccc(C2CC(=O)C3=C(C2)Nc2ccccc2NC3c2c(F)cccc2Cl)cc1 (stereo not given) | n
CCCOC(=O)C1=C(C)NC2=C(C(=O)CC(c3ccc(OC)cc3)C2)C1c1ccc(OCc2ccccc2)c(OC)c1 (stereo not given) | n
COc1ccc(C2CC(C(F)(F)F)n3ncc(C(=O)N(C)Cc4ccccc4)c3N2)cc1OC (stereo not given) | 82
Cc1ccc(C(=O)N2CCN(Cc3ccccc3)CC2)cc1 | n
O=C(O)c1ccc(N2C(=O)CC(N3CCC(Cc4ccccc4)CC3)C2=O)cc1 (stereo not given) | n
CCOC(=O)/C(=C/C=C/N(C1CCCCC1)C1CCCCC1)C(C)=O | 50.5
O=C(COc1ccc2ccccc2c1)Nc1ccc(Cl)c(Cl)c1 | n
COc1ccc(C2CC(=O)C3=C(C2)Nc2ccccc2NC3c2ccc(OC)c(OC)c2)cc1 (stereo not given) | n
COc1cc(OC)c(OC)cc1CN1CCN(C(=O)c2ccc(-c3ccccc3)cc2)CC1 | n
COc1cc(/C=C/c2cc(C(F)(F)F)[nH]c(=O)n2)cc(OC)c1OC | n
O=C(NCc1ccncc1)C(=O)Nc1nc(C23CC4CC(CC(C4)C2)C3)cs1 | 88
Cc1ccc(C2CC(C(F)(F)F)n3ncc(C(=O)N(Cc4ccccc4)Cc4ccccc4)c3N2)cc1 (stereo not given) | n
SMILES | ER stress death
O=C1C(=O)N(c2nccs2)C(c2cccc(Cl)c2)/C1=C(\O)c1ccc(Cl)cc1 (stereo not given) | n
O=C1CC(c2ccc(Cl)cc2)CC2=C1C(c1ccccc1F)Nc1ccccc1N2 (stereo not given) | n
CC(=O)C1=C(O)C(=O)N(C)C1c1ccccc1[N+](=O)[O-] (stereo not given) | n
O=C(c1ccc(F)cc1)N1CCN(Cc2ccc(Cl)cc2)CC1 | n
O=C(N/N=C/c1cccc([N+](=O)[O-])c1)C(Oc1ccccc1)Oc1ccccc1 | n
CCN(CC)c1ccc(Nc2nc(-c3c(C)nc4ccccn34)cs2)cc1 | n
CC1(C)C(=O)N(Cc2ccccc2)c2ccccc2N1C(=O)c1ccc([N+](=O)[O-])cc1 | n
O=C(c1ccccc1)N1CCN(Cc2cccc(Oc3ccccc3)c2)CC1 | 59.0
O=C(CC1OC(=O)c2ccccc21)c1ccc(I)cc1 (stereo not given) | n
O=C(CSc1nnnn1-c1ccccc1)CSc1nnnn1-c1ccccc1 | n
C=CCNC(=O)C(=O)Nc1ccc(Cl)c(Cl)c1 | n
CCOc1ccccc1N1CCN(C(=O)c2sc3ccccc3c2Cl)CC1 | 125
COc1ccc(C2CC(=O)C3=C(C2)Nc2ccccc2NC3c2ccc(-c3ccccc3)cc2)cc1OC (stereo not given) | n
COc1ccc(C2=CC(=O)CC(c3ccccc3)C2)cc1 (stereo not given) | n
COc1ccc(C2Nc3ccccc3NC3=C2C(=O)CC(c2ccccc2)C3)cc1Br (stereo not given) | n
CCOc1ccccc1NC(=O)CN(c1ccc(C)cc1)S(=O)(=O)c1ccc(SC)cc1 | n
O=C(NCc1ccc2c(c1)OCO2)c1cc(-c2ccccc2Cl)nc2ccccc12 | n
Cc1ccc(/C(N)=N/OC(=O)c2ccccc2I)cc1 | n
COC(=O)C1=C(C)NC2=C(C(=O)CC(c3ccccc3)C2)C1c1ccc(Cl)cc1 (stereo not given) | n
O=[N+]([O-])c1ccc2c(c1)Cc1cc(N=Cc3ccccc3F)ccc1-2 | n
CC(=O)NC(NCc1cccnc1)C(Cl)(Cl)Cl (stereo not given) | n
COc1ccc(C2CC(=O)C3=C(C2)Nc2ccccc2NC3c2cccc(F)c2)cc1OC (stereo not given) | n
